Where “and” joins values, the source holds several entries; their conditions need not be identical. Equal values may be shown once. The campaign covered roughly 260,000 compounds. About 1,500 (0.58%) were called active. Inconclusive results (about 5%) are left out. Only a sample is shown. Potency and affinity values are given separately. Values without a mark were called inactive.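 How the source made its calls: active means inhibition above a set limit at one or more doses, reproduced on every date tested; inconclusive means results disagree between test dates, or hit never tested in dose response; inactive means the rest.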
Biological target: Virion infectivity factor (Human immunodeficiency virus type 1 group M subtype B (isolate BH10)) + Virion infectivity factor (Human immunodeficiency virus type 1 group M subtype B (isolate BRU/LAI)) + Virion infectivity factor (Human immunodeficiency virus type 1 group M subtype B (isolate PCV12)) + Virion infectivity factor (Human immunodeficiency virus type 1 group M subtype B (isolate HXB2)) + DNA dC->dU-editing enzyme APOBEC-3G (Homo sapiens) (UniProt P69720+P69721+P69722+P69723+Q9HC16)
Experiment: inhibitors of Vif binding to APOBEC3G peptide, primary screen, biochemical, TR-FRET, GST-Vif 1-94, biotin-A3G peptide, dose response retest (AID 1117319);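 further: Vif residues 1-94 fused to GST binding biotinylated APOBEC3G peptide 110-148; 0% = full assay without inhibitor and 100% = GST in place of GST-Vif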
Conditions: active compounds read high

Row | SMILES | inhibition
1 | O=C(Nc1cccc2c1CCCC2)C1CCCN(S(=O)(=O)c2cccc3nonc23)C1 (stereo unspecified) | 22.9% and -4.27%
2 | N#CC1=C(Nc2ccccc2)SC=C(c2ccc(F)cc2)N=C1N1CCOCC1 | -6.08%
3 | N#CC1=C(Nc2ccccc2)SC=C(c2ccccc2)N=C1N1CCOCC1 | 23.5%
4 | COc1ccc(CCNC(=O)CC(Cc2ccc(C)cc2)C(=O)O)cc1OC (stereo unspecified) | -5.29%
5 | CCc1ccc(C(=O)COC(=O)c2cnc(C)cn2)cc1 | 2.17%
6 | COc1ccc(N=C2S/C(=C\c3ccc(C)s3)C(=O)N2CC(C)C)cc1 | -0.05%
7 | CCCN1C(=O)/C(=C/c2ccc(C)o2)SC1=Nc1ccc(OC)cc1 | 23.9%
8 | Cc1cccc(Cc2ccc(Cl)nn2)c1 | 3.42%
9 | COc1cc(CCCN2C(=O)C(=O)NC[C@@H]2c2ccccc2)cc(OC)c1OC | -0.8%
10 | COc1cccc(CN2CCN(Cc3cccc4nonc34)CC2CCO)c1 (stereo unspecified) | -3.03%
11 | Cc1ccccc1CN1C[C@@H]2C[C@@H](c3cn[nH]c3-c3ccc(F)cc3)N3CCC[C@@]23C1=O | 6.1%
12 | O=S(=O)(Nc1nc2ccccc2nc1N1CCN(c2ccccc2)CC1)c1ccc(F)cc1 | 10.6%
13 | CN1CCN(c2nc3ccccc3nc2NS(=O)(=O)c2ccc(Br)cc2)CC1 | 4.67%
14 | CC(C)CNC(=O)COCc1cc(-c2ccc3c(c2)OCO3)on1 | 5.26%
15 | COc1ccc(Cl)cc1C(=O)OCC(=O)NC(=O)c1cccn1C | -9.04%
16 | COc1ccc(S(=O)(=O)N2CCCC2CNC(=O)C(=O)NCc2ccccc2)cc1 (stereo unspecified) | -0.59%
17 | CCC(=O)NCC(c1ccco1)N1CCN(c2ccc(OC)cc2)CC1 (stereo unspecified) | 2.46%
18 | CCc1ccc(C(=O)Nc2cc(C)ccc2F)s1 | -4.32%
19 | O=C1NCCc2c1[nH]c1ccccc21 | 18.5%
20 | c1ccc2c3c([nH]c2c1)CCNC3 | -5.47%
21 | COc1cc2[nH]c(=O)n(CCCCCC(=O)N3CCN(c4ccccn4)CC3)c(=O)c2cc1OC | -2.43% and 26.2%

Row | SMILES | inhibition
22 | CCC(=O)N1CC2(CC(c3cccc(NC(=O)CC(c4ccccc4)c4ccccc4)c3)=NO2)C[C@H]1C(N)=O (stereo partly specified) | 4.04%
23 | Cc1cccc(-n2c(SCC(=O)NCc3ccc4c(c3)OCO4)nc3ccccc3c2=O)c1 | 19.8%
24 | CC(Sc1nc2cc([N+](=O)[O-])ccc2n1-c1ccc(F)cc1)C(=O)NCc1ccc2c(c1)OCO2 (stereo unspecified) | -9.4%
25 | COc1ccccc1-n1c(SCC(=O)c2ccc(O)cc2O)nc2cc([N+](=O)[O-])ccc21 | 11.3%
26 | O=C(CSc1nc2ccccc2c(=O)n1-c1ccccc1)NCc1ccc2c(c1)OCO2 | -2.26%
27 | O=C(CN1CCN(c2ccccc2)CC1)c1c[nH]c2ccccc12 | -7.04%
28 | COc1cccc(/C=C2\Oc3cc(OC(=O)N4CCOCC4)ccc3C2=O)c1 | 0.99%
29 | O=C(CN(CCO)Cc1ccccc1)N1CCN(S(=O)(=O)c2ccccc2)CC1 | 0.45%
30 | C/C=C/c1ccc(OCCCn2cncn2)c(OC)c1 | -2.59%
31 | COC(=O)C1=C(C)NC(C)=C(C(=O)OC)C1c1cc2cc(C)ccc2[nH]c1=O | -2.33%
32 | COc1ccc(C2C(C#N)=C(N)Oc3c2ccc2cccnc32)cc1OC (stereo unspecified) | 18.2%
33 | Cc1ccc(C(=O)Nc2ccc3[nH]c(=O)[nH]c3c2)c(C)c1 | -1.2%
34 | C=CCn1c(SCc2nc3ccccc3[nH]2)nnc1-c1cccc(OC)c1 | 7.4%
35 | Cc1nc2ccc(S(=O)(=O)NCC(=O)NCCN3CCCCCC3)cc2s1 | -0.42%
36 | CSc1nc(N2CCOCC2)c2c3c(sc2n1)CCCC3 | 2.91%
37 | Cc1nc(N2CCOCC2)c2c3c(sc2n1)CCC3 | -7.05%
38 | C=CCN(C(=O)c1csnn1)C(C(=O)NC(C)(C)C)c1ccncc1 (stereo unspecified) | 8.31%
39 | O=C(c1ccc(CNS(=O)(=O)c2ccccc2)cc1)N1CCN(c2ccccn2)CC1 | 5.22%
40 | Oc1ccc2ccccc2c1N=Nc1ccc(F)cc1 | 7.15% and 5.32%
41 | Oc1[nH]c2ccccc2c1N=Nc1ccc(F)cc1 | -2.74%
42 | CCOC(=O)CC(NC(=O)c1cccs1)c1ccc(C)cc1 (stereo unspecified) | -0.96%

Row | SMILES | inhibition
43 | CCCCOc1ccccc1C1NC(=O)CCC1[N+](=O)[O-] (stereo unspecified) | -4.07%
44 | COc1ccccc1/C=C/C=N/NC(=O)Cc1cccs1 | -10.6%
45 | O=C(Cc1cccs1)N/N=C/C=C/c1ccccc1 | 4.16%
46 | O=C(N/N=C/C=C\c1ccco1)c1cccs1 | 2.49%
47 | O=C(CNC(=O)c1cccs1)N/N=C/c1ccco1 | 10.8%
48 | O=C(c1ccncc1)N1N=C(C2CC2)CC1(O)C(F)(F)F (stereo unspecified) | -2.38%
49 | CCOC(=O)c1c(C)oc(=O)c(CC)c1O | -0.93%
50 | Cc1ccc(S(=O)(=O)N2C[C@H]3C(=O)C[C@@H](c4ccc(Cl)cc4)N(S(=O)(=O)c4ccccc4C)[C@H]3C[C@H]2c2ccccc2)cc1 | -0.22%
51 | O=C(CSCc1c(Cl)cccc1Cl)NN=C1CCCC1 | 15.1%
52 | CCOC(=O)C1CCCN(c2c(NCC3CCCN3CC)c(=O)c2=O)C1 (stereo unspecified) | 1.77%
53 | CC(=O)N1Cc2ccccc2CC1C(=O)NCc1ccccc1F (stereo unspecified) | 0.3%
54 | CCCNC(=O)c1ccc2nc(-c3ccccc3)c(-c3ccccc3)nc2c1 | -1.93%
55 | CCc1nc2ccc(C(=O)NCc3ccco3)cc2nc1CC | 3.69%
56 | O=C(NCCO)c1ccc(Cl)c(Cl)c1 | -3.78%
57 | CCOCCCNC(=O)c1ccc2nc(-c3ccc(OC)c(OC)c3)c(-c3ccc(OC)c(OC)c3)nc2c1 | -0.07%
58 | C=CCNC(=O)c1ccc2nc(-c3ccccc3)c(-c3ccccc3)nc2c1 | -4.35%
59 | O=C(NC1CCCCC1)c1cc(-c2ccco2)on1 | 2.76%
60 | CCc1nc2ccc(C(=O)NCCc3ccco3)cc2nc1CC | 9.44%
61 | O=C(O)c1ccc2nc(-c3ccco3)c(-c3ccco3)nc2c1 | -0.3%

From PubChem BioAssay AID1117319 (Southern Research Institute, 2015)
